# High-throughput results from PubChem.
# FLuc inh-1: Photinus pyralis luciferase inhibition | purified P. pyralis luciferase, luminescence, biochemical | AID 1347043 | 76,000 tested, 2.5% active | Potency, µM (titrated, usually from 115 µM), actives largely listed as inhibitors; further: on the % scale 0 is the no-effect control and ±100 the full control effect; nearly all actives have a fitted effect of over 65% in size
# Target sequence (P08659 whole entry, looked up): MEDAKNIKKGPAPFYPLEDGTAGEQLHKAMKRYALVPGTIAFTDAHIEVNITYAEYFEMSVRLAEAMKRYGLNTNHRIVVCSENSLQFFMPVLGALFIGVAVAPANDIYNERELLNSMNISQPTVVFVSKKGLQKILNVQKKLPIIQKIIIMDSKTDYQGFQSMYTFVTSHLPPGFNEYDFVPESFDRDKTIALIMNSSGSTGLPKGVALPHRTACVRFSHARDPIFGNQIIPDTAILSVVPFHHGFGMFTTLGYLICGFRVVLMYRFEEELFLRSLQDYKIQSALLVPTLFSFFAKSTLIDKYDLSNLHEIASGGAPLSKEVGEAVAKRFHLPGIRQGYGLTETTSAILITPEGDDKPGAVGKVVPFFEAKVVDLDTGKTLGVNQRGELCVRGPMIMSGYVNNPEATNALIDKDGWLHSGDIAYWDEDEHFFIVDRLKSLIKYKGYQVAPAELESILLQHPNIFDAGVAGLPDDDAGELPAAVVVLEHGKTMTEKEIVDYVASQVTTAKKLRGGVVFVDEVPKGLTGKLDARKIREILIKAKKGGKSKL
#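 Inhibitors were tested against purified firefly luciferase in a biochemical, low-substrate format (both substrates at 10uM) and luminescence measured with a CCD imager.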
# 3T3 cytotox: kills NIH 3T3 cells. NIH 3T3 viability, CellTiter-Glo ATP luminescence, 48-72 h. 94,000 tested, 4.3% active. Potency, µM (doses to about 96.7 µM), for the others: at the top dose activity change, negative = cytotoxicity, usual class: inhibitors; further: on the % scale 0 is the no-effect control and ±100 the full control effect; nearly all actives have a fitted effect of over 55% in size
#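 Cells were seeded at 400 per well, treated with pin-transferred compound, and kept 48 or 72 hr at 37 °C before CellTiter-Glo addition and luminescence imaging of cellular ATP.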
# HEK cytotox: cytotoxic compounds in HEK 293 cells; HEK 293 viability, ATP luminescence (CellTiter-Glo), 48-72 h; Potency, µM (doses to about 115 µM), inactives show top-dose activity change, negative = cytotoxicity, usual class: inhibitors; 94,000 tested, 6.6% active; AID 1345083; further: on the % scale 0 is the no-effect control and ±100 the full control effect; nearly all actives have a fitted effect of over 60% in size
#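 Cytotoxicity was scored by loss of ATP-coupled luminescence (CellTiter-Glo) in HEK 293 cells. Compound treatment ran 48 or 72 hr at 37 degree Celsius, 5% CO2, 95% humidity.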
# hNpr1 antagonist: blocks ANP-stimulated signaling of human Npr1 receptor; 76,000 tested, 1.6% active; HEK293 hNpr1 GloSensor cGMP, ANP-stimulated luminescence; Potency, µM (highest dose often 46.3 µM), inactives show at the top dose activity change, negative = inhibition, hits mostly inhibitors; calls by dose curve; further: on the % scale 0 is the no-effect control and ±100 the full control effect; nearly all actives have a fitted effect of over 60% in size
#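 HEK293 cells stably expressing human Npr1 and cGMP GloSensor pGS-40F, loaded 2 h with 2% GloSensor reagent, given compound 30 min at room temperature. Luminescence read before and 20 min after 0.1 nM hNppA.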
# FLuc SDR -ATP: firefly luciferase binding stabilization, ATP absent; shares compounds with FLuc inh-1; Purified FLuc-C-HiBiT, Nano-Glo HiBiT luminescence, no ATP; Potency, µM (highest dose often 32.7 µM), inactives show at the top dose activation (signal gain), most hits filed as activators; 1,300 tested, 7.8% active; further: nearly all actives have a fitted effect of over 55% in size
# FLuc SDR ATP: firefly luciferase binding stabilization, ATP added. shares compounds with FLuc inh-1. 1,300 tested, 8.7% active. purified FLuc-C-HiBiT + ATP, HiBiT complementation luminescence. Potency, µM (titrated, usually from 32.7 µM), without a hit: at the highest dose activation (gain of signal), hits mostly activators;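 further: signal reports ligand binding via conformational change of the enzyme rather than luciferase catalysis; % of control where 0% means no effect; nearly all actives have a fitted effect of over 55% in size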
# FLuc inh-2: inhibitors of firefly luciferase enzymatic activity; shares compounds with FLuc inh-1; purified FLuc-C-HiBiT enzyme, luciferin luminescence; Potency, µM (highest dose often 32.7 µM), for the others: top-dose activity change, negative = inhibition, most hits filed as inhibitors; 1,300 tested, 42% active; further: on the % scale 0 is the no-effect control and ±100 the full control effect; nearly all actives have a fitted effect of over 70% in size
# NPR1 antag cnf: confirmation of human Npr1 natriuretic peptide receptor antagonists; shares compounds with hNpr1 antagonist; HEK293 hNpr1 cGMP GloSensor luminescence, ANP-stimulated; Potency, µM (doses to about 57.6 µM), for the others: at the highest dose activity change, negative = inhibition, hits mostly inhibitors; 1,400 tested, 76% active; calls by dose curve; further: nearly all actives have a fitted effect of over 70% in size
# NPR2 antag: hNpr2 antagonism, selectivity versus Npr1; shares compounds with hNpr1 antagonist; HEK293 hNpr2 GloSensor cGMP luminescence, CNP-stimulated; Potency, µM (doses to about 57.6 µM), inactives show at the highest dose activity change, negative = inhibition, actives largely listed as inhibitors; 1,400 tested, 67% active; calls by dose curve; further: nearly all actives have a fitted effect of over 70% in size
# FLuc counter: inhibits firefly luciferase, false Npr1 antagonist flag; shares compounds with hNpr1 antagonist; purified FLuc enzyme, luminescence, Km substrate; Potency, µM (highest dose often 57.6 µM), for the others: at the highest dose activity change, negative = inhibition, usual class: inhibitors; 1,400 tested, 0.7% active; AID 1347047; further: 0% is about no effect
# GloSensor cGMP: counter-screen for Npr1 antagonists: GloSensor control cell line; AID 1347051; Potency, µM (highest dose often 57.6 µM), for inactives: top-dose activity change, negative = inhibition, most hits filed as inhibitors; shares compounds with hNpr1 antagonist; HEK293 GloSensor cGMP, SNP-stimulated, luminescence; 1,400 tested, 69% active; calls by dose curve; further: on the % scale 0 is the no-effect control and ±100 the full control effect; nearly all actives have a fitted effect of over 70% in size
# Numbers without * were called inactive; i = inactive; u = inconclusive; x = no result shown; [ ] = dose if it differs, or a comment. An excerpt weighted towards active compounds, which were near 11% of everything screened. Unless noted, the call rests on the fitted dose curve; in most records, active means well fitted curve in the direction sought with a large enough effect; inconclusive means small, poorly fitted or top-dose-only effect, or another doubt; inactive means no such curve, though single readings can be large; an effect the other way counts as inactive or inconclusive. Potency means the concentration at half of the fitted maximal effect.
SMILES,FLuc inh-1,3T3 cytotox,HEK cytotox,hNpr1 antagonist,FLuc SDR -ATP,FLuc SDR ATP,FLuc inh-2,others
COc1cc2c(cc1Oc1cccc(N(C)C)c1)NC(=O)C21CCN(Cc2cccc(O)c2)CC1,i,u,25.1µM*,11.2µM*,x,x,x,NPR1 antag cnf=19.3µM*;NPR2 antag=21.7µM*;FLuc counter=-3.4%;GloSensor cGMP=17.2µM*
CCCN1CCNc2cc(Nc3ccccc3)ncc2C1,6.31µM*,u,89.1µM*,-0.7%[70.6 µM],26.9%[65.7 µM],19.0%[65.7 µM],u,
CCC(CC)c1cc([C@H]2CN3CC[C@H]2C[C@@H]3CNC(=O)COc2ccccc2)nc(-c2ccncc2)n1,i,22.4µM*,28.2µM*,11.2µM*,x,x,x,NPR1 antag cnf=17.2µM*;NPR2 antag=17.2µM*;FLuc counter=-2.3%;GloSensor cGMP=-9.3%
CCn1cc(-c2cc3c(cn2)CN(C)CCN3)cn1,x,x,x,x,15.6%[65.7 µM],9.1%[65.7 µM],u,
COc1cc2c(cc1OCC1CCCC1)N(C(=O)C1CCC(C)CC1)CC21CCN(CC(=O)O)CC1 (stereo not given),i,u,-1.1%,0.5%,x,x,x,
Cc1cnc(N2CC3CCC(C2)N3CC(F)(F)F)c([N+](=O)[O-])c1,x,-17.4%,-7.4%,x,x,x,x,
COc1ccc(OC)c(S(=O)(=O)NC[C@H]2C[C@@H]3CCN2C[C@@H]3c2cc(-c3ccc4ccccc4c3)nn2C)c1,i,u,u,1.5%,x,x,x,
COc1ccc(-c2cc3c(cn2)CN(C)CCN3)cn1,6.31µM*,u,-23.6%[230 µM],-20.8%[70.6 µM],19.9%[65.7 µM],15.5%[65.7 µM],u,
COc1ccc2c(c1)C1(CCN(C(=O)Nc3ccc4c(c3)OCCO4)C1)C(=O)N2C (stereo not given),10µM*,-4.3%,-28.5%,-15.5%,22.4%,15.2%,u,
O=C(Nc1ccc2c(c1)OCCO2)c1cccn(Cc2ccccc2)c1=O,x,x,x,x,16.1%,10.7%,u,
COc1ccc([C@@H]2CN(c3nccc(C)n3)[C@@H]3C4CCN(CC4)[C@@H]32)cc1,i,-18.3%,-7.1%,2.0%,x,x,x,
O=C(Cc1c[nH]c2ncc(-c3cccnc3)cc12)N1CCN(Cc2ccccc2)CC1,u,u,u,0.5%[70.6 µM],x,x,x,
O=C(O)C1=NOC2CN(Cc3cncs3)CC12 (stereo not given),x,i,4.4%[172 µM],x,x,x,x,
CN1CCN(C(=O)COc2ccc(-c3nc4ccccc4s3)cc2)CC1,x,x,x,x,1.57µM*,u,0.495µM*,
COc1ccc(-c2cc([C@H]3CN4CC[C@H]3C[C@@H]4CNS(=O)(=O)c3cccs3)n(C)n2)cc1OC,i,u,u,-0.4%,x,x,x,
COc1cc2c(cc1OCc1ccccc1)N(C(=O)[C@@H]1CCCO1)CC21CCN(C)CC1,i,u,-16.7%[172 µM],5.2%[70.6 µM],x,x,x,
COc1cc2c(cc1Oc1cccc(N(C)C)c1)NC(=O)C21CCN(Cc2ccccc2)CC1,i,25.1µM*,28.2µM*,11.2µM*,x,x,x,NPR1 antag cnf=17.2µM*;NPR2 antag=19.3µM*;FLuc counter=-2.3%;GloSensor cGMP=9.68µM*
